A selection: hits, their analogues and other compounds. The true share with any hit is near 3.8%.
rRNA inh HTS: reduced GFP signal of wild-type E. coli, primary screen, bacterial rRNA inhibitor project, GFP/RFP fluorescence, OD600, single point; E. coli WT GFP vs humanized-ribosome RFP mutants, 24 h; hits give low values; DMSO median 0, no signal -100; GFP signal change (wild-type ribosome), % (no concentration beside the values); 350,000 compounds, 1.6% hits;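 active means significant combined selectivity score with lowered wild-type GFP, culture density cut under 30%, mutant RFP and density less affected; inactive means any of these conditions unmet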
FGF22 binding-1: binders of human FGF22 protein, primary screen, FGF22 synaptogenesis inhibitor project, biophysical, thermal shift, single point; 340,000 compounds, 1.5% hits; AID 651658, 2012; Fibroblast growth factor 22 (Homo sapiens), Q9HCT0; recombinant FGF22 thermal shift, SYPRO orange fluorescence; percent of sucrose octasulfate shift, DMSO zero; activity (Tm shift, normalised), % at 9.99 µM;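 active means mean Tm shift, scaled 0 neutral to 100 positive control, at about 1.3% or above, every replicate too, limit read from the data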
Target sequence (Q9HCT0 whole entry, looked up): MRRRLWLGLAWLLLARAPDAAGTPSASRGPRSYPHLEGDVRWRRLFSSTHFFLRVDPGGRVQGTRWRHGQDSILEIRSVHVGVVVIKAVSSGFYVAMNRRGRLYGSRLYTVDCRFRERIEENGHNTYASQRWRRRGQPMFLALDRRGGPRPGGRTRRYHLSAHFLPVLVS
ADAM17 inh: ADAM17 inhibitors, primary screen, biochemical, QFRET; inhibition, % at 6.95 µM; AID 720648, 2013; 370,000 compounds, 0.83% hits; recombinant ADAM17, EDANS/DABCYL FRET peptide cleavage;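 active means inhibition above the mean of compounds lying between control limits plus 3 SD, set per campaign, cut at about 8.5% in these data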
KLK7 zymogen act: proKLK7 zymogen activators, primary screen, biochemical, fluorescence intensity; Kallikrein-7 (Homo sapiens), P49862; purified proKLK7, EDANS-DABCYL substrate fluorescence; 100% is mature enzyme control, 0% vehicle; activation, % at 7 µM; 370,000 compounds, 0.9% hits;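 active means activation above the mean of all tested compounds plus 3 SD, computed per campaign excluding outliers beyond control limits, cut at about 13% in these data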
Target sequence (P49862 whole entry, looked up): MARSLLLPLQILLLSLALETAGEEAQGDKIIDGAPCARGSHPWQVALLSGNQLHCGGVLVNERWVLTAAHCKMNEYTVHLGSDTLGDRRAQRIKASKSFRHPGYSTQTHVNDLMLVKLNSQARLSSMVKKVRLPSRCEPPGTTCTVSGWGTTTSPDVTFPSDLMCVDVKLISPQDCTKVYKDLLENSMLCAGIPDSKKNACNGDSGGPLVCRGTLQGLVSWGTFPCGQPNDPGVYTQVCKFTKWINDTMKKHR
ADAM10 inh: human ADAM10 inhibitors, primary screen, biochemical, QFRET, HTS. AID 720582, 2013. recombinant ADAM10, EDANS/DABCYL FRET peptide cleavage, 3 h. 370,000 compounds, 0.62% hits. inhibition, % at 7 µM. Disintegrin and metalloproteinase domain-containing protein 10 (Homo sapiens), O14672;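 active means inhibition above a per-campaign cutoff equal to the mean of compounds falling between control-based bounds plus 3 SD, cut at about 20% in these data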
FGF22 binding-2: binders of human FGF22 protein, dose response, FGF22 synaptogenesis inhibitor project, biophysical, thermal shift, cherry-pick retest | shares compounds with FGF22 binding-1 | recombinant FGF22 thermal shift, SYPRO orange fluorescence | thermal shift activity, °C (ΔTm) at 38 µM | 1,000 compounds, 2% hits | AID 720646, 2013;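 active means fitted rise in melting shift crosses a set limit at or below the top valid dose tested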
SYPRO no-protein: compound-only thermal shift signal without protein, dose response, artefact control for FGF22 binder project, biochemical, cherry-picked samples, RT-PCR instrument. 1,000 compounds, 2% hits. shares compounds with FGF22 binding-1. compound-only SYPRO orange thermal shift counter-screen, no protein. AID 743019, 2013. AC50, µM (series often up to 38 µM);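 active means rising signal whose fitted curve reaches the 0.54 level within the top valid dose, showing a melting point, actives reach about 13 µM in these data; inactive means the rest, including activity in the opposite direction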; further: value is where the raw curve crosses a fixed level and not half-maximal
KLK7 act conf: proKLK7 zymogen activators, confirmation, biochemical, fluorescence intensity, triplicate; shares compounds with KLK7 zymogen act; purified proKLK7, EDANS-DABCYL substrate fluorescence; scaled: vehicle 0, mature enzyme 100; activation, % at 7 µM; 3,200 compounds, 68% hits; AID 686949, 2013;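 active means activation, as change over the incubation, above the mean of all tested compounds plus 3 SD, cut at about 13% in these data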
EDANS interfere: EDANS-DABCYL substrate optical interference, artefact control for kallikrein-7 zymogen activator project, biochemical, fluorescence intensity, high throughput; shares compounds with KLK7 zymogen act; 3,200 compounds, 80% hits; no enzyme, 4 h; solvent 0%, active enzyme control 100%; activation, % at 7 µM; AID 686952, 2013;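 active means activation above the all-compound mean plus 3 SD, ignoring values outside control-based bounds, cut at about 4.8% in these data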;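 further: value is the 4 h activation minus the activation read at time zero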
ADAM10 ctr: ADAM10 inhibitors, counter-screen for ADAM17 exosite inhibitor project, biochemical, FRET, human ADAM10; recombinant ADAM10, EDANS/DABCYL FRET peptide cleavage, 3 h; 2,900 compounds, 47% hits; shares compounds with ADAM17 inh; inhibition, % at 6.95 µM;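 active means mean inhibition over the triplicate runs exceeds the activity threshold set in the earlier primary screen, cut at about 20% in these data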
ADAM17 confirm: ADAM17 inhibitors, hit retest, confirmation, biochemical, QFRET peptide cleavage; shares compounds with ADAM17 inh; recombinant ADAM17, EDANS/DABCYL QFRET peptide cleavage; inhibition, % at 6.95 µM; 2,900 compounds, 65% hits; AID 743257, 2014;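 active means mean inhibition across replicates above the hit cutoff set in the primary screen, cut at about 8.5% in these data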
Numbers stand for hits; i = inactive; nt = no result shown.

SMILES	rRNA inh HTS	FGF22 binding-1	ADAM17 inh	KLK7 zymogen act	ADAM10 inh	KLK7 act conf	EDANS interfere	others
CCCc1cn(CC[C@H]2CC[C@H](NS(=O)(=O)c3ccccc3Cl)[C@@H](CO)O2)nn1	i	i	nt	nt	nt	nt	nt
O=C(NCCCO)c1cc2c(cn1)[nH]c1ccccc12	i	i	i	14	i	i	7.6
COc1ccc(C(=O)O)cc1S(=O)(=O)Nc1cc(Cl)ccc1N1CCOCC1	i	i	i	i	i	nt	nt
CC(C)[C@H]1COCc2cn(nn2)CC[C@@H](Cc2ccc(Cl)cc2)C(=O)N1	i	nt	nt	nt	nt	nt	nt
CCOC(=O)c1sc(NC(=O)Nc2ccccc2)cc1C	nt	2.1	9.2	i	i	nt	nt	FGF22 binding-2=i;SYPRO no-protein=i;ADAM10 ctr=i;ADAM17 confirm=i
COc1ccc2[nH]c3c(Cl)ncnc3c2c1	i	i	i	i	i	nt	nt
COc1ccc(C(=O)n2cc(C(=O)c3cc(C)ccc3O)cn2)cc1OC	i	i	i	21	i	55	49
O=C(O)COc1ccc(NC(=O)c2cccs2)cc1	i	i	i	i	i	nt	nt
CN(C)/C=N/c1nc2nccc(-c3ccc(Cl)cc3)n2n1	i	i	i	18	i	66	69
CCN1CCN(c2ccc(N3CCN(C(=O)c4ccc(Br)o4)CC3)nn2)CC1	i	i	i	19	i	i	4.4
COc1cc(C)c2c(c1C=O)Oc1c(c(C)c(O)c3c1C(O)OC3=O)OC2=O (stereo unspecified)	nt	2.1	38.8	i	i	nt	nt	FGF22 binding-2=i;SYPRO no-protein=i;ADAM10 ctr=i;ADAM17 confirm=i
COc1ccc(-c2coc3c(CN4CCOCC4)c(O)ccc3c2=O)cc1	i	i	i	52	i	50	56
COc1ccc(OC)c(CN2CCN(Cc3cc(=O)oc4cc(O)ccc34)CC2)c1	i	i	i	59	i	76	75
Cc1c(O)c(CN2CCCCC2)cc2c3c(c(=O)oc12)CCC3	nt	nt	i	44	i	73	76
Cc1oc2c(CN3CCCCC3)c(O)ccc2c(=O)c1-c1ccc(Cl)cc1	i	i	i	38	i	28	34
COc1cc(C=O)ccc1OCc1cn(CC(=O)c2ccc(O)cc2)nn1	i	i	i	i	i	nt	nt
C=CCNC(=O)c1cc2c(=O)n3ccccc3nc2s1	i	i	i	52	i	59	69
OC[C@@H]1[C@H](c2ccc(C#CC3(O)CCCC3)cc2)[C@H]2CN(Cc3cccnc3)CCCCN12	i	i	nt	nt	nt	nt	nt
Nc1cnnc(N/N=C\c2ccccc2)c1Cl	i	i	i	13	i	i	i
O=C1N[C@@H](c2ccccc2)COCc2cn(nn2)CC[C@@H]1Cc1ccc(-c2ccccc2)cc1	i	nt	nt	nt	nt	nt	nt
CC(=O)Nc1ccc(S(=O)(=O)C(C#N)c2nc3ccccc3nc2NCCO)cc1 (stereo unspecified)	i	i	i	64	i	66	73
O=S(=O)(c1cccc(-c2nnc(SCc3ccc(Cl)cc3)o2)c1)N1CCCCC1	nt	nt	i	i	i	nt	nt
CCNC(=O)C[C@H]1CC[C@@H]2[C@H](COc3ccc(NC(=O)C4CCOCC4)cc3C(=O)N2C)O1	i	i	nt	nt	nt	nt	nt
CC(=O)N1C[C@@H]2C(c3ccccc3)[C@H](C1)N2S(C)(=O)=O (stereo partly specified)	i	nt	nt	nt	nt	nt	nt
CCCC(=O)Nc1ccc2c(c1)C(=O)NC2=O	i	i	i	i	i	nt	nt
SMILES	rRNA inh HTS	FGF22 binding-1	ADAM17 inh	KLK7 zymogen act	ADAM10 inh	KLK7 act conf	EDANS interfere	others
CCc1ccc(-c2cnc3nc[nH]c(=O)c3n2)cc1	nt	i	i	15	i	38	39
COc1ccc(C(=O)c2c(-c3ccc(OC)cc3)oc3ccccc23)cc1	i	i	i	i	i	nt	nt
COc1cccc(N2CC(=O)N(NC(=O)CSc3nc(C)cc(C)c3C#N)CC2=O)c1	nt	nt	i	71	i	42	45
CC1CN(S(=O)(=O)c2cccc(C(=O)OCc3cc(=O)oc4cc(O)ccc34)c2)CC(C)O1 (stereo unspecified)	nt	nt	i	375	i	540	528
C[C@H]1CN(C)C(=O)Cc2ccccc2O[C@@H]1CN(C)S(C)(=O)=O	i	nt	nt	nt	nt	nt	nt
CN1CCN(Cc2c(O)ccc3cc(-c4ccccn4)c(=O)oc23)CC1	i	i	i	67	i	77	69
C[C@@H]1CCCCO[C@H](CN(C)C(=O)Nc2cccc3ccccc23)[C@H](C)CN([C@@H](C)CO)C(=O)c2cc(NC(=O)Nc3ccc4c(c3)OCO4)ccc2O1	i	i	nt	nt	nt	nt	nt

Screening data as filed in PubChem BioAssay.
